# Like-named read-outs stand apart in the source and are kept apart here.
# Experiments:
# [1] = system: AAK1; design: species or system human, MV4-11 + K-562 + COLO205 + SK-N-BE2 + OVCAR-8; conditions: read-out: apparent Kd, n = 1
# [2] = system: CLK1; design: species or system human, MV4-11 + K-562 + COLO205 + SK-N-BE2 + OVCAR-8; conditions: read-out: apparent Kd, n = 1
# [3] = system: CSNK2A1;CSNK2A3; design: species or system human, MV4-11 + K-562 + COLO205 + SK-N-BE2 + OVCAR-8; conditions: read-out: apparent Kd, compound concentrations: 100 nM and 1000 nM (sheet 'Samples'), n = 1
# [4] = system: CSNK2A2; design: species or system human, MV4-11 + K-562 + COLO205 + SK-N-BE2 + OVCAR-8; conditions: read-out: apparent Kd, compound concentrations: 100 nM and 1000 nM (sheet 'Samples'), n = 1
# [5] = target: Q6ZSR9 (human, UniProt Q6ZSR9); design: species or system MV4-11 + K-562 + COLO205 + SK-N-BE2 + OVCAR-8; conditions: read-out: apparent Kd, n = 1
# Sequence of Q6ZSR9 (Q6ZSR9 whole entry, looked up): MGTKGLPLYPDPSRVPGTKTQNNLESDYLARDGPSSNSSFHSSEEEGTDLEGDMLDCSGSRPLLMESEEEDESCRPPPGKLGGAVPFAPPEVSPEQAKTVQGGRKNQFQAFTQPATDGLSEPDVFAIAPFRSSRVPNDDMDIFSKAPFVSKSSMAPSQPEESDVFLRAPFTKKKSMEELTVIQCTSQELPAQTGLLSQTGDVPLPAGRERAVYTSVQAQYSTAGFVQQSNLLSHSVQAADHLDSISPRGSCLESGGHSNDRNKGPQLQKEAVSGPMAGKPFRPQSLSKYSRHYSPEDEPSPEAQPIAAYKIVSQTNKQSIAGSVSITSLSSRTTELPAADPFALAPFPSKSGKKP
# [6] = system: BMP2K; design: species or system human, MV4-11 + K-562 + COLO205 + SK-N-BE2 + OVCAR-8; conditions: read-out: apparent Kd, n = 1
# [7] = system: CLK4; design: species or system human, MV4-11 + K-562 + COLO205 + SK-N-BE2 + OVCAR-8; conditions: read-out: apparent Kd, n = 1
# [8] = system: MELK; design: species or system human, MV4-11 + K-562 + COLO205 + SK-N-BE2 + OVCAR-8; conditions: read-out: apparent Kd, n = 1
# [9] = system: FLT4; design: species or system human, MV4-11 + K-562 + COLO205 + SK-N-BE2 + OVCAR-8; conditions: read-out: apparent Kd; compound concentrations: 100 nM and 1000 nM (sheet 'Samples'), CATDS: 1.78487472229053E-2; n = 1
# [10] = system: GAK; design: species or system human, MV4-11 + K-562 + COLO205 + SK-N-BE2 + OVCAR-8; conditions: read-out: apparent Kd, compound concentrations: 100 nM and 1000 nM (sheet 'Samples'), n = 1
# [11] = system: GSK3A; design: species or system human, MV4-11 + K-562 + COLO205 + SK-N-BE2 + OVCAR-8; conditions: read-out: apparent Kd, compound concentrations: 100 nM and 1000 nM (sheet 'Samples'), n = 1
# [12] = system: GSK3B; design: species or system human, MV4-11 + K-562 + COLO205 + SK-N-BE2 + OVCAR-8; conditions: read-out: apparent Kd, compound concentrations: 100 nM and 1000 nM (sheet 'Samples'), n = 1
# [13] = system: PAK4; design: species or system human, MV4-11 + K-562 + COLO205 + SK-N-BE2 + OVCAR-8; conditions: read-out: apparent Kd, compound concentrations: 100 nM and 1000 nM (sheet 'Samples'), n = 1
# [14] = system: PKN1; design: species or system human, MV4-11 + K-562 + COLO205 + SK-N-BE2 + OVCAR-8; conditions: read-out: apparent Kd, compound concentrations: 100 nM and 1000 nM (sheet 'Samples'), n = 1
# [15] = system: PKN3; design: species or system human, MV4-11 + K-562 + COLO205 + SK-N-BE2 + OVCAR-8; conditions: read-out: apparent Kd; compound concentrations: 100 nM and 1000 nM (sheet 'Samples'), CATDS: 1.86767996374981E-2; n = 1
# [16] = system: PRKAG1; design: species or system human, MV4-11 + K-562 + COLO205 + SK-N-BE2 + OVCAR-8; conditions: read-out: apparent Kd, compound concentrations: 100 nM and 1000 nM (sheet 'Samples'), n = 1
# [17] = system: RET; design: species or system human, MV4-11 + K-562 + COLO205 + SK-N-BE2 + OVCAR-8; conditions: read-out: apparent Kd, compound concentrations: 100 nM and 1000 nM (sheet 'Samples'), n = 1
# [18] = system: SIK2; design: species or system human, MV4-11 + K-562 + COLO205 + SK-N-BE2 + OVCAR-8; conditions: read-out: apparent Kd; compound concentrations: 100 nM and 1000 nM (sheet 'Samples'), CATDS: 2.09056260277059E-2; n = 1
# [19] = system: NUAK1; design: species or system human, MV4-11 + K-562 + COLO205 + SK-N-BE2 + OVCAR-8; conditions: read-out: apparent Kd; compound concentrations: 100 nM and 1000 nM (sheet 'Samples'), CATDS: 5.6502774837069003E-2; n = 1
# [20] = compound concentrations:100 nM and 1000 nM (sheet 'Samples')
smiles,measurement,setting,value
O=C1N=C(NCCc2cccs2)S/C1=C\c1ccc2ncccc2c1 [RO4508348-000],potency estimated from few doses,"[1]; compound concentrations: 100 nM and 1000 nM (sheet 'Samples'), CATDS: 0.107531235495484",1.29 µM
same,potency estimated from few doses,"[2]; compound concentrations: 100 nM and 1000 nM (sheet 'Samples'), CATDS: 0.103004978566102",1.45 µM
same,potency estimated from few doses,[3]; CATDS: 0.103993193967583,1.41 µM
same,potency estimated from few doses,[4]; CATDS: 0.109129966582831,1.25 µM
same,potency estimated from few doses,"[5]; compound concentrations: 100 nM and 1000 nM (sheet 'Samples'), CATDS: 0.123024935972758",0.947 µM
Nc1nccc(-c2ccc3c(N)n[nH]c3c2)n1 [GSK1034945A],potency estimated from few doses,[1]; [20],0.194 µM
same,potency estimated from few doses,[6]; [20],0.194 µM
same,potency estimated from few doses,[2]; [20],0.0354 µM
same,potency estimated from few doses,[7]; [20],0.025 µM
same,potency estimated from few doses,[8]; [20],0.828 µM
same,potency estimated from few doses,[5]; [20],0.225 µM
Cl.Cn1c(=O)c(Cc2ccccc2F)cc2cnc(NC3CCOCC3)nc21 [RO3305377-001],potency estimated from few doses,"[1]; compound concentrations: 100 nM and 1000 nM (sheet 'Samples'), CATDS: 2.16510603665701E-2",0.917 µM
same,potency estimated from few doses,"[6]; compound concentrations: 100 nM and 1000 nM (sheet 'Samples'), CATDS: 1.6723713809558501E-2",1.91 µM
same,potency estimated from few doses,"[2]; compound concentrations: 100 nM and 1000 nM (sheet 'Samples'), CATDS: 1.9184829290140398E-2",1.25 µM
same,potency estimated from few doses,"[7]; compound concentrations: 100 nM and 1000 nM (sheet 'Samples'), CATDS: 2.3036060895887101E-2",0.796 µM
same,potency estimated from few doses,[9],1.54 µM
same,potency estimated from few doses,[10]; CATDS: 3.35725694953104E-2,0.389 µM
same,potency estimated from few doses,[11]; CATDS: 3.04876999302407E-2,0.459 µM
same,potency estimated from few doses,[12]; CATDS: 2.4100870065686699E-2,0.722 µM
same,potency estimated from few doses,[13]; CATDS: 1.9668858061390699E-2,1.17 µM
same,potency estimated from few doses,[14]; CATDS: 1.63422390888056E-2,2.08 µM
same,potency estimated from few doses,[15],1.35 µM
same,potency estimated from few doses,[16]; CATDS: 2.2977618233773301E-2,0.801 µM
same,potency estimated from few doses,"[5]; compound concentrations: 100 nM and 1000 nM (sheet 'Samples'), CATDS: 2.0313751812051702E-2",1.07 µM
same,potency estimated from few doses,[17]; CATDS: 2.33186267232918E-2,0.775 µM
same,potency estimated from few doses,[18],0.998 µM
Nc1nc(-c2ccc3c(N)n[nH]c3c2)cc(N2CCCC(NC(=O)c3ccccc3)C2)n1 (stereo not shown) [GSK2286775B],potency estimated from few doses,[1]; [20],0.826 µM
same,potency estimated from few doses,[5]; [20],0.821 µM
O=C1N=C(N[C@H](CO)c2ccccc2)S/C1=C\c1ccc2ncccc2c1 [RO4554339-000],potency estimated from few doses,"[1]; compound concentrations: 100 nM and 1000 nM (sheet 'Samples'), CATDS: 0.10816447707824001",0.735 µM
same,potency estimated from few doses,[3]; CATDS: 0.26590884807239001,0.111 µM
same,potency estimated from few doses,[4]; CATDS: 0.32699476113935999,0.0802 µM
same,potency estimated from few doses,"[5]; compound concentrations: 100 nM and 1000 nM (sheet 'Samples'), CATDS: 9.0735809704368106E-2",1.32 µM
CNCC1CCn2c(c(C3=C(c4cn(C)c5ccccc45)C(=O)NC3=O)c3ccccc32)C1 (stereo not shown) [RO0318676-000],potency estimated from few doses,"[1]; compound concentrations: 100 nM and 1000 nM (sheet 'Samples'), CATDS: 2.7439250549300399E-2",1.91 µM
same,potency estimated from few doses,[10]; CATDS: 3.3618066019117501E-2,0.961 µM
same,potency estimated from few doses,[11]; CATDS: 6.7317846208259105E-2,0.171 µM
same,potency estimated from few doses,[12]; CATDS: 7.2494529815898601E-2,0.146 µM
same,potency estimated from few doses,[14]; CATDS: 2.8488431691069401E-2,1.65 µM
same,potency estimated from few doses,[16]; CATDS: 3.0243229141785101E-2,1.34 µM
same,potency estimated from few doses,"[5]; compound concentrations: 100 nM and 1000 nM (sheet 'Samples'), CATDS: 2.7484619244742201E-2",1.89 µM
Cn1cc(C2=C(c3ccc(OC[C@@H](O)CO)cc3)C(=O)NC2=O)c2ccccc21 [RO3208546-000],potency estimated from few doses,"[1]; compound concentrations: 100 nM and 1000 nM (sheet 'Samples'), CATDS: 3.6946772477140302E-2",1.32 µM
same,potency estimated from few doses,"[2]; compound concentrations: 100 nM and 1000 nM (sheet 'Samples'), CATDS: 3.5256752059163503E-2",1.51 µM
same,potency estimated from few doses,[10]; CATDS: 4.3278259075416499E-2,0.885 µM
same,potency estimated from few doses,[11]; CATDS: 5.7986352312034098E-2,0.489 µM
same,potency estimated from few doses,[12]; CATDS: 4.5953894166210499E-2,0.774 µM
same,potency estimated from few doses,[16]; CATDS: 4.3402383935848998E-2,0.879 µM
same,potency estimated from few doses,"[5]; compound concentrations: 100 nM and 1000 nM (sheet 'Samples'), CATDS: 3.3781584093652402E-2",1.72 µM
CN[C@H](C#Cc1c(F)ccc2c1/C(=C/c1[nH]ccc1OC)C(=O)N2)CO.Cl [RO0283049-001],potency estimated from few doses,"[1]; compound concentrations: 100 nM and 1000 nM (sheet 'Samples'), CATDS: 2.8240152121160999E-2",0.574 µM
same,potency estimated from few doses,"[6]; compound concentrations: 100 nM and 1000 nM (sheet 'Samples'), CATDS: 7.2716114591836398E-2",0.0798 µM
same,potency estimated from few doses,[3]; CATDS: 2.0504154829503698E-2,1.69 µM
same,potency estimated from few doses,[4]; CATDS: 2.5963864867474401E-2,0.73 µM
same,potency estimated from few doses,[10]; CATDS: 2.5381960568832601E-2,0.781 µM
same,potency estimated from few doses,[11]; CATDS: 5.21732936396841E-2,0.145 µM
same,potency estimated from few doses,[12]; CATDS: 5.3689374792110299E-2,0.137 µM
same,potency estimated from few doses,"[8]; compound concentrations: 100 nM and 1000 nM (sheet 'Samples'), CATDS: 2.5364281194585201E-2",0.783 µM
same,potency estimated from few doses,[19],0.125 µM
same,potency estimated from few doses,[13]; CATDS: 2.6532527955357901E-2,0.685 µM
same,potency estimated from few doses,"[5]; compound concentrations: 100 nM and 1000 nM (sheet 'Samples'), CATDS: 2.6998984012354399E-2",0.651 µM
same,potency estimated from few doses,[17]; CATDS: 3.2863733799292097E-2,0.389 µM
